The results in this text go back to PubChem BioAssay (NCATS).

Results filed as inconclusive are left out. The source made the active and inactive calls. Unless noted, calls follow the shape of the dose curve; as a rule, active = well fitted curve in either direction with a large enough effect (not every such curve was filed as active); inconclusive = small, poorly fitted or top-dose-only effect, or another doubt; inactive = flat fitted curve, though single readings scatter.

Assay [1] in a line: AP1 Signaling Pathway (AID 357). Also: % is scaled to controls: 0 for no effect and ±100 for the full control effect. As to conditions: ME-180 AP-1-bla reporter, EGF-induced, beta-lactamase ratio, 5 h; at 7.69 µM (top of the series) unless noted. An outline of the steps: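 Cells are seeded overnight, exposed to compound titrations and an EC50 level of EGF for 5 hours at 37 °C, then loaded with CCF4 dye for 2.5 hours. Beta-lactamase activity under the AP-1 element is read as a blue/green ratio.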

Assay [2] has as its target Cytochrome P450 1A2 (Homo sapiens) (UniProt P05177). The assay can be described thus: p450-cyp1a2 (AID 410; calls by dose curve; also: potency is read from the fitted curve at half-maximal effect). Summed up: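 Luminescent demethylation readout: Luciferin-ME (100uM, equal to Km) turned over by 20nM CYP1A2 for 60 min at room temperature after NADPH regeneration addition, following 10 min compound preincubation. Normalization used 57 uM furafylline as full inhibition.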

Assay [3] can be described thus: NFAT Signaling Pathway (AID 444).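 Also: carbachol stimulus at about its EC50 of 1 µM final; % is scaled to controls: 0 for no effect and ±100 for the full control effect.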 The settings on record: Jurkat NFAT-bla M1, carbachol, beta-lactamase ratio, 5 h; at 7.69 µM (top of the series) unless noted. An outline of the steps:
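Read-out: CCF4 FRET ratio (460 nm/530 nm) after 1 h RT dye loading, used for %activity and AC50 from titration series. Cells: Jurkat NFAT-β-lactamase/M1 line, treated with compound plus 1 uM carbachol for 5 h, 37 °C.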

Assay [4] can be described thus: Stat Signaling Pathway (AID 446).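 Also: ME-180 cervical cancer cells given 40 pM IL-6 alongside compound; SIE-controlled beta-lactamase reporter measured as 460/530 nm FRET emission ratio; % is scaled to controls: 0 for no effect and ±100 for the full control effect.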 As to conditions: ME-180 (cervical carcinoma) SIE beta-lactamase reporter, IL-6 stimulated, 5 h; at 7.69 µM (top of the series) unless noted. Summed up:
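FRET read-out (405 nm excitation, 460/530 nm emission) of a beta-lactamase reporter under a STAT-inducible element in ME-180 cervical carcinoma cells. Cells with compound receive 40 pM IL-6 for 5 h. Values are normalised to AC90 stimulation and AC90 JAK-inhibitor controls.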

The target in assay [5] is Glucocorticoid receptor (Homo sapiens) (UniProt P04150). The assay can be described thus: GR-EFC Redistribution (AID 451; calls by dose curve; also: potency is read from the fitted curve at half-maximal effect). The settings on record: CHO-K1 GR-EFC translocation, beta-gal luminescence, 2 h. An outline of the steps: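 Translocation of GR-ED fusion to nuclear EA restores b-gal, read by luminescence after 1 h room-temperature detection. Engineered CHO-K1 biosensor cells, 1,000/well, exposed 2 h at 37 C to titrations up to 46 uM final.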

For assay [6], the target named is Mitogen-activated protein kinase 10 (Mus musculus) (UniProt Q61831). The assay can be described thus: JNK3 AlphaScreen Assay (AID 530).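 Also: kinase came from lysate of stimulated human HepG2 cells; signal reports phosphorylation of biotinylated GST-cJun 1-79 at Ser73 with 10 µM ATP; % is scaled to controls: 0 for no effect and ±100 for the full control effect.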 An outline of the steps: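 qHTS titrations with 15 min compound pre-incubation before adding ATP (10 uM final). Read-out: AlphaScreen of Ser73-phosphorylated biotin-GST-cJun using HepG2 lysate JNK3 activated by IL-1β and TNFα.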

Assay [7] deals with 3',5'-cyclic-AMP phosphodiesterase 4B (Homo sapiens) (UniProt Q07343). Briefly: qHTS Assay for Inhibitors of PDE-IV (AID 607; active = well fitted activation curve with a large enough effect in the main read-out, with a control signal flat, not every such curve was filed as active; also: % of control where 0% means no effect). An outline of the steps: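 Cell-based read-out of cAMP via a modified cyclic nucleotide-gated channel and membrane potential dye (535/590 nm) in HEK293 cells expressing PDE4 endogenously. Compounds tested up to 22.9 uM final; 100 uM RO 20-1724 reference.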

For assay [8], the target named is Cytochrome P450 3A4 (Homo sapiens) (UniProt P08684). Briefly: qHTS Assay for Activators of Cytochrome P450 3A4 (AID 885; active = well fitted curve in the direction sought with a large enough effect; an effect the other way counts as inactive or inconclusive; also: nearly all actives have a fitted effect of over 65% in size). An outline of the steps:
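Luminescent readout of luciferin formed from 25 uM Luciferin-PPXE (KM level) by 20 nM CYP3A4 in 200 mM KPO4, with 60 min NADPH-driven reaction at room temperature after 10 min compound exposure. Ketoconazole (57 uM) defined 100% inhibition.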

The nature of assay [9]: qHTS Assay for Lipid Storage Modulators (AID 1519; calls by dose curve). The settings on record: Drosophila S3 cells, BODIPY lipid droplet/cell ratio, laser cytometry, cells loaded with oleic acid; for activity change, negative = inhibition: at 57.5 µM (top of the series). Summed up: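 Cells seeded at 5,000 per well were treated with compounds over a concentration series and loaded with oleic acid (400 uM, as added). Lipid droplet fluorescence (488 nm excitation, 500-530 nm channel) was read by laser-scanning cytometry and normalized to 20 uM Triacsin C.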

The nature of assay [10]: Primary qHTS for small molecule stabilizers of the endoplasmic reticulum resident proteome: Secreted ER Calcium Modulated Protein (SERCaMP) assay (AID 1508630; active = well fitted curve in the direction sought with a large enough effect; an effect the other way counts as inactive or inconclusive; also: % is scaled to controls: 0 for no effect and ±100 for the full control effect). An outline of the steps: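 The SH-SY5Y reporter protocol was run at 3 concentrations up to 38.3 uM (primary) or 11 concentrations (follow-up): 16 h compound, 100 nM thapsigargin for 4 h, then extracellular luciferase luminescence.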

The target in assay [11] is Cytochrome P450 3A4 (Homo sapiens) (UniProt P08684). The assay can be described thus: qHTS Assay for Inhibitors and Substrates of Cytochrome P450 3A4 (AID 884; active = well fitted curve in the direction sought with a large enough effect; an effect the other way counts as inactive or inconclusive; also: potency is read from the fitted curve at half-maximal effect; nearly all actives have a fitted effect of over 50% in size). An outline of the steps:
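Luminescent readout of luciferin produced by CYP3A4 (20 nM) dealkylation of Luciferin-PPXE, 25 uM (its KM). NADPH-driven reaction ran 60 min at RT after 10 min compound preincubation; data scaled to 57 uM ketoconazole as 100% inhibition.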

Assay [12] is described as follows: Confirmation and Secondary Assay for Modulators of Hemoglobin Beta Chain Splicing at IVS2 705 locus (AID 930; active = well fitted curve in the direction sought with a large enough effect; an effect the other way counts as inactive or inconclusive;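 also: HeLa cells stably expressing the EGFP-705 splicing reporter; GFP fluorescence per well restored by corrected splicing of the IVS2-705 intron in EGFP; % of control where 0% means no effect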). Summed up:
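Read-out: total peak GFP fluorescence per well (488 nm excitation, 500-520 nm emission) by laser-scanning cytometry. Cells: HeLa EGFP-705 splicing reporter, 2 days compound exposure in Optimem/2% FCS.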

The target of assay [13] is Ubiquitin carboxyl-terminal hydrolase 1 (Homo sapiens) (UniProt O94782). The assay can be described thus: Inhibitors of USP1/UAF1: Pilot qHTS (AID 504865; active = well fitted curve in the direction sought with a large enough effect; an effect the other way counts as inactive or inconclusive;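 also: rhodamine fluorescence freed from ubiquitin-rhodamine substrate followed over time; top concentration of the series differs between compounds; % is scaled to controls: 0 for no effect and ±100 for the full control effect; nearly all actives have a fitted effect of over 35% in size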). Summed up:
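1nM USP1/UAF1 + cpd, 15 min RT; start w/ Ub-Rho 150nM final; kinetic FL 480/540 nm, 6 reads q60 s. Buffer 50mM HEPES pH 7.8, 0.5mM EDTA, 1mM TCEP, 0.01% Tween-20, 0.1 mg/ml BSA.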

For assay [14], the target named is Glucocorticoid receptor (Homo sapiens) (UniProt P04150). The assay can be described thus: GR-GFP Redistribution (AID 450;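 active = compounds whose dose series gives a full or clear partial fitted curve of increased nuclear translocation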; also: potency is read from the fitted curve at half-maximal effect). As to conditions: U2OS GR-GFP nuclear translocation, laser cytometry, 2 h.
The target of assay [15] is Lysosomal acid glucosylceramidase (Homo sapiens) (UniProt P04062). The assay can be described thus: Glucocerebrosidase-p2 (AID 348; in the data active = potency below about 10 µM; also: potency is read from the fitted curve at half-maximal effect). As to conditions: purified GBA, blue fluorogenic substrate, 40 min. An outline of the steps: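 Normal human glucocerebrosidase (0.2 nM) with blue fluorogenic substrate (80 uM final) in citrate/phosphate pH 5.9 with 10mM sodium taurocholate, 0.01% tween-20; 40 min RT, NaOH/glycine stop; fluorescence Ex 365/Em 440; AC50 from a titration from 0.6 nM upwards.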

[16] abbreviates: measured here: cell count channel max response.
[17] abbreviates: measured here: lipid channel max response.

Chain of Cytochrome P450 3A4 (Homo sapiens) (P08684 whole entry, looked up): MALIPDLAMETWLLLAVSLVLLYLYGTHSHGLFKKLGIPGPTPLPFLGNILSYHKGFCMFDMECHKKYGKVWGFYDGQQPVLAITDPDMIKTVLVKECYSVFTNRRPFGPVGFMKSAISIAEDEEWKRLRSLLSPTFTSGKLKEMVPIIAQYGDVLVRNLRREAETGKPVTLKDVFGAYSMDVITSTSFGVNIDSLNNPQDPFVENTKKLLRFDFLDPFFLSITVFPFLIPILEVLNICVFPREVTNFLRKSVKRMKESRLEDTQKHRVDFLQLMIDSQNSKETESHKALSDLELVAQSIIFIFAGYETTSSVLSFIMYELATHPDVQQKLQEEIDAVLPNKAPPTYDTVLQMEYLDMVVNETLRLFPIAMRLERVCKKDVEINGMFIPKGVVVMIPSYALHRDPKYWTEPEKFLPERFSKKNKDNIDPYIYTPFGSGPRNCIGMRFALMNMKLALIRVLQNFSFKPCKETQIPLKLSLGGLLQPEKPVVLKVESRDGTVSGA
Chain of Ubiquitin carboxyl-terminal hydrolase 1 (Homo sapiens) (O94782 whole entry, looked up): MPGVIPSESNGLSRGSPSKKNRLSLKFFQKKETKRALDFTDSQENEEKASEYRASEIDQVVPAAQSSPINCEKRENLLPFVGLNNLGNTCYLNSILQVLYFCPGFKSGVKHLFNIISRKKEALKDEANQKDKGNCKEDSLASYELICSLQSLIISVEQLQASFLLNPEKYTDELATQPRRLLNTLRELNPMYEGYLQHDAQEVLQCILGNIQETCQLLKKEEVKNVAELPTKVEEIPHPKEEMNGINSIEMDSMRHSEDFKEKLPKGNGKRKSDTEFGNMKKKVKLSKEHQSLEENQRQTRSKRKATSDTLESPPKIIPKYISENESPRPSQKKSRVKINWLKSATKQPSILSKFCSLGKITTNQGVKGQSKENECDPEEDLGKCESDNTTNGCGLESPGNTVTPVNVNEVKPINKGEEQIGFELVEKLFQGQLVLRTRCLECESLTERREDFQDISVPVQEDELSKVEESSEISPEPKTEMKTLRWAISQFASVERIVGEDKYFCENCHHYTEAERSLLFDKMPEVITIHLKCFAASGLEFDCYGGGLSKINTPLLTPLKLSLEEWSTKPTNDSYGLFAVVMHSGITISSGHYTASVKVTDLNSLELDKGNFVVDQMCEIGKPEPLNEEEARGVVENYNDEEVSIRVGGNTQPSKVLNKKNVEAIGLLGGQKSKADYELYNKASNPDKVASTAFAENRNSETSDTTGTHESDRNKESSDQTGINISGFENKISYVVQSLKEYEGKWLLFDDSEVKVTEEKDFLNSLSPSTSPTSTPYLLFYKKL
Chain of Glucocorticoid receptor (Homo sapiens) (P04150 whole entry, looked up, the tested form may be a part): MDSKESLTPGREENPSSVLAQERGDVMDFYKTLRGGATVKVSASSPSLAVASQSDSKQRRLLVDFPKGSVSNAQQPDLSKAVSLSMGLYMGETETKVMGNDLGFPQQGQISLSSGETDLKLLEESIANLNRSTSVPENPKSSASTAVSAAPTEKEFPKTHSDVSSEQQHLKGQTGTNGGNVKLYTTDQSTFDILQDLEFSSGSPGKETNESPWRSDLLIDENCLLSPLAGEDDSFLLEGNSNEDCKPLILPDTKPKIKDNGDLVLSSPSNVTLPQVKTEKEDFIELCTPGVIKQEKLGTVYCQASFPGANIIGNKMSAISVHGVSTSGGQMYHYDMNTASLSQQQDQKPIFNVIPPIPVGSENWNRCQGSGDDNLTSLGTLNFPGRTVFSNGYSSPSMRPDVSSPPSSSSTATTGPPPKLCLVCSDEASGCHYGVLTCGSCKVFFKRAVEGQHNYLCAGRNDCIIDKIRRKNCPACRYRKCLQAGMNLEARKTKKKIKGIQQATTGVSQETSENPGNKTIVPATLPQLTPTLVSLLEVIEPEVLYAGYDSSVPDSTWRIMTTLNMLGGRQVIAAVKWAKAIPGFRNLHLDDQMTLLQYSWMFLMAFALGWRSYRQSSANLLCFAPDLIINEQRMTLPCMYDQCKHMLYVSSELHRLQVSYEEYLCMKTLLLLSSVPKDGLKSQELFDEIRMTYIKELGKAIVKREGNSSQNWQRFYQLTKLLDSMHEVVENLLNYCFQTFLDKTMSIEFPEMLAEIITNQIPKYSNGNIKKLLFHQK
Chain of Cytochrome P450 1A2 (Homo sapiens) (P05177 whole entry, looked up): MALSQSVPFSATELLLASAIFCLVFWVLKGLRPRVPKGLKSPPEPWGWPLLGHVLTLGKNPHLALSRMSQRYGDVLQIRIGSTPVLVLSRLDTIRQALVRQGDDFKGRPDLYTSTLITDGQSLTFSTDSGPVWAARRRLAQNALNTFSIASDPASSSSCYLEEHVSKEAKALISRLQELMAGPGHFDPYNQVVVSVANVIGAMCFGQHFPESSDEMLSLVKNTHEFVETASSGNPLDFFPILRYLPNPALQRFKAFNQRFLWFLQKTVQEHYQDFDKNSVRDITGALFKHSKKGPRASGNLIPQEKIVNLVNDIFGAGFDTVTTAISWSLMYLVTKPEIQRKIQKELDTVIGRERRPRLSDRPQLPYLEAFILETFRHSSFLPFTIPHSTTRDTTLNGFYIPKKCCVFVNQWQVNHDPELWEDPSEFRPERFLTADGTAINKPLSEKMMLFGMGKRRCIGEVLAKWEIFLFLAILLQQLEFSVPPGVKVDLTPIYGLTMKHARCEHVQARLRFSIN
Chain of 3',5'-cyclic-AMP phosphodiesterase 4B (Homo sapiens) (Q07343 whole entry, looked up): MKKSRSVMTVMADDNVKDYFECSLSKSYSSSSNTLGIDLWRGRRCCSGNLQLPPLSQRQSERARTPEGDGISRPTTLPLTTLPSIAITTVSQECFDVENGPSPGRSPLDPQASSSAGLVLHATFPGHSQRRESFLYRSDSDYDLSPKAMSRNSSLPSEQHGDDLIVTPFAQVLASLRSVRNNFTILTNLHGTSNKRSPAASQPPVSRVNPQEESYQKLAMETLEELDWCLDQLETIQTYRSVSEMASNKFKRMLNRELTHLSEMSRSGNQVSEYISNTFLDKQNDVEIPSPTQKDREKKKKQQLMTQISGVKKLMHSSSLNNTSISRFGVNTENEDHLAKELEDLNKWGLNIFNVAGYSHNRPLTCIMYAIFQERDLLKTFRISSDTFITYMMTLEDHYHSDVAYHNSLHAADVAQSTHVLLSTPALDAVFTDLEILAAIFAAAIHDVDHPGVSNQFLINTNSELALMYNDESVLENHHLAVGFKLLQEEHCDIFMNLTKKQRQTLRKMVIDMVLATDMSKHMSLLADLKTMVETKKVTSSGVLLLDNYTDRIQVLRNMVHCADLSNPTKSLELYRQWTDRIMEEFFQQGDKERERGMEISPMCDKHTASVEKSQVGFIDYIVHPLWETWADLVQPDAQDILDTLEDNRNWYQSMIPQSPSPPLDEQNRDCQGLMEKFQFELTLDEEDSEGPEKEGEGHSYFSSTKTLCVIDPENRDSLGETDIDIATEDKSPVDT
Chain of Lysosomal acid glucosylceramidase (Homo sapiens) (P04062 whole entry, looked up): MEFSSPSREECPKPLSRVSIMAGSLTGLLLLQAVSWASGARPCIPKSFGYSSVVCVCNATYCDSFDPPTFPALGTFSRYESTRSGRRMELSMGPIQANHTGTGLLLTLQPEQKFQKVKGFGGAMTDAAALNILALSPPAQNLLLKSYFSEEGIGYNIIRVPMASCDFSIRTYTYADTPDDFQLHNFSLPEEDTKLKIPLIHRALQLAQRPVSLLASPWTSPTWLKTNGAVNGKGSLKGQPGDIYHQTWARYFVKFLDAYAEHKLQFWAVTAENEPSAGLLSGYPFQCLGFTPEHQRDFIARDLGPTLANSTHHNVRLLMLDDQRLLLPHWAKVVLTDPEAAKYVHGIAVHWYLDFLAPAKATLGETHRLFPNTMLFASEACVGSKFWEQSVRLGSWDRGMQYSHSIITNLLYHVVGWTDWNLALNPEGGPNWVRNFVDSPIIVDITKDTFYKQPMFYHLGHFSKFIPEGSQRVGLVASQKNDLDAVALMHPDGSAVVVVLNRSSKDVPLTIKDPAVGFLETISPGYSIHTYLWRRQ

Turning to `COc1ccc(C(=O)N2CCC[C@@]3(CCN(C(=O)NC(C)C)C3)C2)cc1`, the results for the activity change, negative = inhibition in [1], in [3] and in [9] were -14% (inactive), 8.55% (inactive) and 3.48% (inactive), respectively. The Potency was 12.6 µM (active) in [2] and > 46 µM (inactive) in [5]. Further, in [4], the activity, negative = inhibition was -9.21% (inactive). The Potency result in [6], in assay [7] and in assay [8] was “inactive” throughout. For the same compound, the figures for the max response in assay [9] (setting [16]) and in [9] (setting [17]) were 8.84% and 15.8%, respectively. Moreover, the result in assay [10] was inactive.

In the case of `FC(F)(F)c1ccccc1-c1cncnc1Nc1ccccc1`, the activity change, negative = inhibition was -9.67% (inactive) in assay [1], 9.21% (inactive) in [3] and 4.42% (inactive) in assay [9]. Further, the Potency in assay [2] was 25.1 µM (active); in assay [5], > 46 µM (inactive); in assay [11], 0.501 µM (active). In [4], the activity, negative = inhibition is 7.53% (inactive). Besides, the Potency result in assay [6], in assay [8] and in assay [13] was “inactive” in each case. The compound was classed as inactive in [12] and in assay [10]. Besides, the max response in assay [9] (setting [16]) worked out at 10.3%; in [9] (setting [17]), 16.8%.

Turning to `CN(C)Cc1ccccc1-c1nccc(NCc2cccs2)n1`, the activity change, negative = inhibition in [1] is 3.22% (inactive); in assay [3], -11.6% (inactive); in assay [9], 10.9% (inactive). Further, the values for the Potency in assay [2], in assay [14] and in assay [5] were 0.794 µM (active), > 46 µM (inactive) and > 46 µM (inactive), respectively. Also, the activity, negative = inhibition in assay [4] is 0.159% (inactive). The Potency result in assay [6] and in assay [13] was “inactive” in each case. The max response in assay [9] (setting [16]) worked out at 4.85%; in [9] (setting [17]), 9.23%. In assay [10], the result was inactive.

As for `O=C(c1csnn1)N1CCC2(CCCN(C(c3ccccc3)c3ccccc3)C2)CC1`, the values for the Potency in [15] and in [5] were > 11.4 µM (inactive) and > 46 µM (inactive), respectively. The activity change, negative = inhibition in [3] is 1.14% (inactive); in assay [9], -2.23% (inactive). Besides, the activity, negative = inhibition in [4] was 18.5% (inactive). The Potency result in assay [6] and in assay [7] was “inactive” each time. Moreover, the max response is -8.01% in assay [9] (setting [16]) and -8.95% in assay [9] (setting [17]). Further, the result in assay [10] was inactive.

As for `CN(C)c1ccc(-c2nc(N(C)C)c3ccccc3n2)cc1`, the activity change, negative = inhibition is 3.53% (inactive) in [1], -21.8% (inactive) in [3] and -3.41% (inactive) in [9]. Besides, the Potency is 0.251 µM (active) in assay [2], > 46 µM (inactive) in assay [14] and > 46 µM (inactive) in assay [5]. For the same compound, the Potency result in assay [6], in assay [7], in [8] and in assay [13] was “inactive” each time. In addition, the call in assay [12] and in assay [10] was inactive. Moreover, the max response in assay [9] (setting [16]) was 2.51%; in assay [9] (setting [17]), -1.1%.

For the compound `Cc1cccc(CNc2nc(-c3c(C)noc3C)nc3ccccc23)c1`, the Potency in assay [15] is > 11.4 µM (inactive); in [14], > 46 µM (inactive); in assay [5] it was > 46 µM (inactive). Besides, the activity, negative = inhibition in assay [4] is -28.8% (inactive). The Potency result in [6] was “inactive”. The result in [12] and in [10] was inactive. In addition, the activity change, negative = inhibition in assay [9] was 11.8% (inactive). The max response in [9] (setting [16]) was -6.95%; in assay [9] (setting [17]), 4.27%.
